According to PubChem BioAssay AID1490 (National Center for Advancing Translational Sciences (NCATS), 2009):
The campaign covered roughly 310,000 compounds. About 11,000 (3.5%) were called active. Another 4% or so got no clear call; they are omitted. The list comes from a sample in which actives are over-represented; it also holds similar structures and randomly drawn compounds. A number with no mark means an inactive call. The call rests on the fitted dose curve; in most records, active means well fitted inhibition curve with a large enough effect; inconclusive means small, poorly fitted or top-dose-only effect, or another doubt; inactive means no such curve, though single readings can be large or run the other way.

molecular target: 4'-phosphopantetheinyl transferase ffp (Bacillus subtilis) (UniProt Q9F4F7); experiment: qHTS Assay for Inhibitors of Bacillus subtilis Sfp phosphopantetheinyl transferase (PPTase); settings: Biochemical Sfp PPTase activity;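 further: the enzyme is Sfp with the accession as filed and its product quenches rhodamine fluorescence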;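 on largest response in the series, negative = inhibition: 0% = enzyme reaction without inhibitor and -100% = no enzyme wells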
How it was run: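 Fluorescence-quenching assay with 15 nM Sfp, 5 uM rhodamine-CoA and 12.5 uM BHQ-2-labelled ybbR peptide in pH 7.6 Hepes/MgCl2 buffer. Enzyme was pre-incubated with compound for 15 min at room temperature. Rate was taken from the 30-min fluorescence change (525/598 nm).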
Potency means the concentration at half of the fitted maximal effect.

Compound	largest response in the series, negative = inhibition	Potency
NCCCC[C@@H]1NC(=O)[C@H](CCC(=O)O)NC(=O)c2cc([N+](=O)[O-])cc(I)c2NCC[C@@H](C(N)=O)NC1=O		31.6 µM (active)
COC(=O)c1ccc(CSc2ccc3nnc(-c4ccccc4)n3n2)o1		70.8 µM (active)
CCCOc1ccc(C2c3c(oc4cc(C)c(C)cc4c3=O)C(=O)N2CCCN2CCOCC2)cc1 (stereo unspecified)		50.1 µM (active)
Nc1c(Cl)cc(-c2csc(N3CCCC3c3nc4cc(Cl)c(Cl)cc4n3CCOCCO)n2)cc1Cl (stereo unspecified)	-23.5%	
O=C(c1cn(-c2ccccc2)nc1-c1cc2ccccc2oc1=O)N1CCOCC1	-5.03%	
CCOc1ccccc1CN1CCN(C2CCC2)CC1CCO (stereo unspecified)	17.6%	
Cc1ccc(C2CC2C(=O)NN)cc1 (stereo unspecified)	6.91%	
Cc1ccc(S(=O)(=O)c2c[nH]c3ccc(C)cc3c2=O)cc1	18.3%	
O=C(NC(c1ccccc1)c1ccccc1)N1CCN(CCO)CC1	5.46%	
COc1ccc(C2/C=C\CN(C(=O)c3ccc(C)cc3)C(Cc3ccccc3)C(=O)N2Cc2ccc(F)cc2)cc1 (stereo unspecified)	-6.91%	
CC(=O)c1cccc(OCc2cc(C(=O)NC(C)Cc3cccnc3)no2)c1 (stereo unspecified)	16.6%	
Cc1ccc(CSCC2Nc3ccc(C(=O)N4CCN(c5ccc(F)cc5)CC4)cc3NC2=O)cc1 (stereo unspecified)		50.1 µM (active)
Fc1ccc(-c2ccc(-c3nn4c(-c5ccco5)nnc4s3)o2)cc1		17.8 µM (active)
Cc1cccc(C)c1OCC(=O)NC(Cc1c[nH]c2ccccc12)C(=O)O (stereo unspecified)	12.2%	
O=C1c2cccc3cc(Br)cc(c23)C(=O)N1Nc1ccccc1	9.09%	
CCOC(=O)N1CCN(C(=O)c2ccc3c(=O)n(CCc4ccc(OC)c(OC)c4)c(=O)[nH]c3c2)CC1	8.01%	
COc1ccc(C2=NS(=O)(=O)N(C)C(C(=O)N3CCCCC3)=C2)cc1	1.59%	
O=c1oc2ccccc2c(CNc2ccccc2)c1[N+](=O)[O-]	5.08%	
O=C(CCn1nnc2ccccc21)OCC(=O)c1ccc([N+](=O)[O-])cc1	30.5%	
CCn1c(COc2ccccc2)nnc1SCC(=O)NCc1ccco1	21.1%	
O=C1CSC(c2ccc(Cl)cc2)N1 (stereo unspecified)		79.4 µM (active)
CCc1ccc2nc(N(CCCN(C)C)C(=O)c3ccc4c(c3)OCCO4)sc2c1	-7.75%	
O=C(c1ccco1)N1CCN(C(=O)c2cc(-c3ccccc3F)no2)CC1	1.68%	

Compound	largest response in the series, negative = inhibition	Potency
Cc1cc(OC(=O)c2ccc(OC(C)C)cc2)c([N+](=O)[O-])c(=O)[nH]1	16.6%	
Cc1ccc(OCC(=O)Nc2ccccc2C(=O)NC2CC2)cc1C	-9.75%	
Cc1cc(Cl)ccc1OCCCC(=O)Nc1cccc(-n2cnnn2)c1	1.31%	
CC(C)(Oc1ccc(C2CC2(Cl)Cl)cc1)C(=O)O (stereo unspecified)	18%	
O=S(=O)(NC1CC1)c1ccc(Cl)cc1	10.7%	
CC(=O)NCCC(=O)Nc1cc(S(=O)(=O)N2CCOCC2)ccc1N1CCOCC1	23.2%	
COc1ccc(Cc2nc(-c3ccccn3)no2)cc1OC		79.4 µM (active)
COc1cccc(OCC(=O)Nc2ccccc2C(N)=O)c1	10.7%	
COC(=O)c1ccc(NC(=O)CSc2nnc(CNc3ccc(OC)cc3)n2C)cc1	7.16%	
COc1ccc(C(=O)NN2C(=O)C3C(c4ccccc4)C=CC(c4ccccc4)C3C2=O)cc1 (stereo unspecified)	33.4%	
O=C(CN1CCN(c2ccccc2)CC1)Nc1ccc(F)cc1	7.85%	
COc1ccc(C2/C(=C(/O)c3ccccc3)C(=O)C(=O)N2c2ncccn2)cc1OC (stereo unspecified)	-2.32%	
O=C(c1ccccc1F)N(Cc1ccccc1)Cc1ccccc1	9.85%	
COc1ccc(C(C(=O)NCC2CCCO2)N(C(=O)Cn2nnc3ccccc32)c2ccc(NC(C)=O)cc2)cc1OC (stereo unspecified)	15.5%	
COc1ccc(C(=O)Nc2ccc(NC(=O)C(C)C)nc2)cc1	27.7%	
Cc1ccc(S(=O)(=O)Nc2nc3ccccc3nc2N2CCc3ccccc3C2)cc1	9.29%	
CCN(CC(=O)N1CCCC1)S(=O)(=O)c1ccc(F)cc1	4.81%	
O=C(Nc1nc2ccccc2s1)c1ccc2c(c1)OCO2	16.2%	
O=C(O)c1cc([N+](=O)[O-])c(Nc2cccc3ccccc23)c([N+](=O)[O-])c1	-7.55%	
C=C1C(=CC=C2CCC[C@@]3(C)[C@@H]2CC[C@H]3[C@H](C)CCCC(C)C)C[C@@H](O)C[C@@H]1O	3.54%	
Cc1ccc(OCC(=O)Nc2ccc(N3CCN(C(=O)c4ccco4)CC3)cc2)c(C)c1	-9.57%	
C=C(C)CNC(=S)N/N=C/c1ccccc1OCC(=O)O		12.6 µM (active)
O=C(N/N=C/c1ccco1)c1ccc(C(=O)N/N=C/c2ccco2)o1	22%	
